# Screening results from PubChem BioAssay.
# LmPK activator: LmPK (Leishmania mexicana) enzyme activation; Q27686; purified LmPK, Kinase-Glo ATP luminescence, 1 h; activity change, negative = inhibition, % at 57.5 µM; 290,000 tested, under 10 active; AID 1722; calls by dose curve
# Target sequence (Q27686 whole entry, looked up): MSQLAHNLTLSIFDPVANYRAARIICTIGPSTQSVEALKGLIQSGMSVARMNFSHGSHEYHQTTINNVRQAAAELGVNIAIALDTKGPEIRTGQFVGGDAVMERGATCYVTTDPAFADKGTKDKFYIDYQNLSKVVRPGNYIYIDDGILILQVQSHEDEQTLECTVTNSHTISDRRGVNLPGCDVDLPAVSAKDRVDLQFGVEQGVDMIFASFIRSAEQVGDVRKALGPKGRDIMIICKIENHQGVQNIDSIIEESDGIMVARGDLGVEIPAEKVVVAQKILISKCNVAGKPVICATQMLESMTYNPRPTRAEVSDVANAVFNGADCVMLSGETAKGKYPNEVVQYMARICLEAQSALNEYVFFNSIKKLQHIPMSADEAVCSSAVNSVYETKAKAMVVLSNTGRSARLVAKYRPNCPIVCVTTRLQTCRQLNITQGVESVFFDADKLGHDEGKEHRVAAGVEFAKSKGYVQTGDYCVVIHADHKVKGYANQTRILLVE
#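 Purified L. mexicana pyruvate kinase (0.1 nM) with 0.5 mM PEP and 0.1 mM ADP in pH 7.2 imidazole buffer, 1 h at RT. ATP formed measured by Kinase-Glo luminescence; normalized to uninhibited and no-enzyme wells.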
# Calls only; 0 = inactive; [ ] = another dose, or the depositor's remark. A selection follows.
SMILES,LmPK activator
Cc1ccc(C(=O)O/N=C(\N)c2nonc2N)cc1,0
CCCCNC(=O)COC(=O)CCC(=O)c1ccc(Cl)cc1,0
C=CC[n+]1ccc(/C=C2\C=Cc3cc(C)ccc3N2CC)c2ccccc21,0
Cc1ccc(S(=O)(=O)N2C(=O)[C@@H]3Cc4ccccc4CN3C2=O)cc1,0
Cc1nonc1C(=O)N/N=C/c1ccccc1,0
CC(C(=O)O)c1ccc(N2Cc3ccccc3C2=O)cc1 (stereo unspecified),0
CC12CCC(=O)N1C(C(=O)Nc1nnc(SCc3ccccc3F)s1)CS2 (stereo unspecified),0
O=C(Nc1ccccc1F)N(CCCN1CCOCC1)Cc1cc2cc3c(cc2[nH]c1=O)OCCO3,0
CCc1c(C)c(C#N)c2[nH]c3ccccc3n2c1=S,0
Oc1ccc(N2CCN(Cc3nc4ccccc4[nH]3)CC2)cc1,0
Cc1cc(N=Nc2ccc(C)c(N=Nc3cc(C)c(N)cc3N)c2)c(N)cc1N,0
CC1=C(C#N)C(=O)N(C2CCS(=O)(=O)C2)C(=O)/C1=C\c1ccco1 (stereo unspecified),0
O=[N+]([O-])c1cnc2nc(-c3ccncc3)nn2c1O,0
CCCCc1ccc(NC(=O)C(C)CC)cc1 (stereo unspecified),0
C=CCN1C(=O)/C(=c2\sc3nc(=O)c(Cc4ccccc4Cl)nn3c2=O)c2ccccc21,0
Cn1c(=O)[nH]c(=O)c2c1[nH]c(=S)n2Cc1ccc(Cl)cc1,0
COc1cc(/C=C2\SC(=Nc3ccc(Cl)c(C(=O)O)c3)NC2=O)c(Br)c(Br)c1O,0
O=C(O)CSc1ccc(NC(=O)Nc2ccccc2F)cc1,0
COc1cc(-c2n[nH]c(=S)n2/N=C/c2cccn2C)cc(OC)c1OC,0
CCOc1ccc(-n2cc(-c3ccc(OC)c(OC)c3)[nH]c2=S)cc1,0[11.5 µM]
C=CCSc1nnc2c(n1)OC=Nc1ccccc1-2,0
O=C1CSC(=S)N1N1C(=O)c2cccc([N+](=O)[O-])c2C1=O,0
O=c1c2ccccc2cnn1Cc1n[nH]c(=S)n1-c1ccccc1Cl,0
Fc1ccc(-c2c[nH]c(=S)n2Cc2ccccc2)cc1,0
O=C1C=CC(=O)N1N(c1ccccc1)c1ccccc1,0
SMILES,LmPK activator
CCc1ccc(C(=O)COC(=O)c2ccccc2OC)cc1,0
COc1cc(Cl)c(C)cc1NC(=O)COC(=O)c1cc[n+]([O-])cc1,0
COc1ccc(-c2cc(C(=O)Nc3cccc(O)c3)no2)cc1,0
COc1cc(N2C(=O)C=CC2=O)c(OC)cc1Cl,0
CC(C1CC2CCC1C2)n1c(-c2ccco2)n[nH]c1=S (stereo unspecified),0
CCn1c(=O)c2c(n3c(=S)[nH]nc13)-c1ccccc1CC21CCCCC1,0
C/C(=N/OC(=O)c1ccc(C(F)(F)F)cc1)c1oc(C)nc1C,0
O=C(/C=C/Nc1ccc(Oc2ccccc2)cc1)c1ccco1,0
COc1ccc(Cn2c(=S)[nH]c3ccsc3c2=O)cc1,0
Cc1cc(NC(=O)c2ccc(Br)o2)ccc1NC(=O)c1ccco1,0
CCc1ccc(NC(=O)c2ccccc2SC)cc1,0
CC(C)OCCCn1c(-c2ccc(Br)cc2)c[nH]c1=S,0
Cn1c(-c2sc3ccccc3c2Cl)n[nH]c1=S,0
Cc1c(Cl)c(-c2n[nH]c(=S)n2-c2ccc(F)cc2)nn1C,0
CCc1ccc(C2=NN(C(C)=O)C(c3ccco3)C2)cc1 (stereo unspecified),0
O=C(N/N=C/c1ccccc1OCC(=O)N1CCCC1)C(=O)Nc1ccccc1F,0
O=C(O)C1Nc2c(O)cc(Cl)c([N+](=O)[O-])c2C2C=CCC12 (stereo unspecified),0
O=C1c2ccccc2NC(c2ccc(O)c(O)c2)N1c1ccccc1Cl (stereo unspecified),0
Cc1ccc(C)c2nc3sc(C(=O)O)cc3cc12,0
COc1cccc(Cc2n[nH]c(=S)n2Cc2ccco2)c1,0
Cn1c2c(c(=O)[nH]c1=O)C(c1cccc(O)c1)C1=C(N2)c2ccccc2C1=O (stereo unspecified),0
Cc1ccccc1/C(N)=N/OC(=O)c1cccs1,0
N#Cc1c(Cl)nsc1NN,0
C/C(=N/NC(=O)c1ccoc1C)c1ccc(NC(=O)c2ccncc2)cc1,0
COc1ccc2nc(/N=C/c3c(C)[nH]n(-c4ccc(C)cc4)c3=O)sc2c1,0
SMILES,LmPK activator
Cc1n[nH]c(=O)nc1N/N=C/c1ccc(O)c([N+](=O)[O-])c1,0
CCN1/C(=C2\C(=O)N(C)C(=S)N2C)C=Cc2cc(C)ccc21,0
CC(C)c1cc2c(c(O)c1O)[C@@]13CCCC(C)(C)C1CC2OC3=O (stereo partly specified),0
O=C(NC(=S)N1CCOCC1)c1cc2ccccc2o1,0
Cc1ccc(C)c(-n2cc[nH]c2=S)c1,0
CN=c1scc(-c2ccc(F)cc2)n1/N=C/c1ccc(O)c(O)c1,0
CSc1nc(N)n2nc(-c3ccccc3)cc2n1,0
c1ccc(CCN(Cc2ccccc2)C2CCN(C3CCCC3)CC2)cc1,0
COc1cccc(CSc2nc3ccncc3[nH]2)c1,0
COc1ccc2oc(C(=O)NCCN3CCOCC3)c(C)c2c1OC,0
COCCCn1c(=S)[nH]c2sc3c(c2c1=O)CCCS3,0
COc1ccccc1-n1c(CNC(=O)COc2ccccc2)n[nH]c1=S,0
O=C(O)/C=C/c1cnn(-c2ccccc2)c1,0
O=C(OCc1csc(-c2ccccc2)n1)c1ccccc1O,0
[O-][n+]1c2ccccc2[n+]([O-])c2cc(O)ccc21,0
CC(C)Cn1c(C23CC4CC(CC(C4)C2)C3)n[nH]c1=S,0
